Experimental data as given in the supplement of paper PMC10933113.
A number with no mark means an inactive call.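 Rule for the calls: active = curve rank above 3; inactive = curve rank 0.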

These compounds were tested on KeratinoSens (HaCaT ARE-luciferase) cells (assay: Nrf2/ARE luciferase activation call in qHTS KeratinoSens assay (1 = active, 0 = inactive)).

SMILES	Nrf2/ARE luciferase activation call
CCC(C(=O)OCCOCCN(CC)CC)c1ccccc1.O=C(O)CC(O)(CC(=O)O)C(=O)O (stereo not drawn)	not active ARE inducer (skin sensitizer alert)
CCN(CC)CCOC(=O)C1(c2ccccc2)CCCC1.CCN(CC)CCOC(=O)C1(c2ccccc2)CCCC1.O=S(=O)(O)CCS(=O)(=O)O	not active ARE inducer (skin sensitizer alert)
CCCC[N+]1(C)CCCCC1.O=S(=O)([O-])C(F)(F)F	not active ARE inducer (skin sensitizer alert)
CN1Cc2c(N)cccc2C(c2ccccc2)C1.O=C(O)/C=C\C(=O)O (stereo not drawn)	not active ARE inducer (skin sensitizer alert)
CCCc1nc(C)c2c(=O)nc(-c3cc(S(=O)(=O)N4CCN(CC)CC4)ccc3OCC)[nH]n12.O=C(O)CC(O)(CC(=O)O)C(=O)O	not active ARE inducer (skin sensitizer alert)
CC(C)OC(=O)OCOP(=O)(CO[C@H](C)Cn1cnc2c(N)ncnc21)OCOC(=O)OC(C)C.O=C(O)C=CC(=O)O	not active ARE inducer (skin sensitizer alert)
C[C@@H](CN(C)C)CN1c2ccccc2Sc2ccccc21.C[C@@H](CN(C)C)CN1c2ccccc2Sc2ccccc21.O=C(O)[C@@H](O)[C@@H](O)C(=O)O	not active ARE inducer (skin sensitizer alert)
CCOc1cc(N)c(Cl)cc1C(=O)NCC1CN(Cc2ccc(F)cc2)CCO1.O=C(O)CC(O)(CC(=O)O)C(=O)O (stereo not drawn)	not active ARE inducer (skin sensitizer alert)
CCC[N+]1(C)CCCC1.O=S(=O)([O-])C(F)(F)F	not active ARE inducer (skin sensitizer alert)
O=C(O)/C=C/C(=O)O.O=C1c2ccccc2C(=O)N1CCc1noc(-c2ccc(CN3CCCCCC3)s2)n1	not active ARE inducer (skin sensitizer alert)
Cc1ccc(S(=O)(=O)O)cc1.NC1CCN(c2nc3c(cc2F)c(=O)c(C(=O)O)cn3-c2ccc(F)cc2F)C1 (stereo not drawn)	not active ARE inducer (skin sensitizer alert)
Nc1nc(N)nc(-c2cc(Cl)ccc2Cl)n1.O=C(O)/C=C\C(=O)O	not active ARE inducer (skin sensitizer alert)
O=C(O)/C=C/C(=O)O.c1ccc(C(O[C@H]2CCCN(CCc3ccc4c(c3)OCO4)C2)c2ccccc2)cc1	not active ARE inducer (skin sensitizer alert)
Cn1c(=O)c2c(ncn2C)n(C)c1=O.O=C(O)CC(O)(CC(=O)O)C(=O)O	not active ARE inducer (skin sensitizer alert)
C[NH+](C)CCC(c1ccc(Cl)cc1)c1ccccn1.O=C([O-])/C=C\C(=O)O (stereo not drawn)	not active ARE inducer (skin sensitizer alert)
CCN(C(=O)c1cc(C)cc(OC[C@H](C)Nc2ccncc2)c1)C(C)C.Cc1ccc(S(=O)(=O)O)cc1	not active ARE inducer (skin sensitizer alert)
NC(CO)(CO)CO.O=C(c1ccccc1)c1ccc2n1CC[C@H]2C(=O)O	not active ARE inducer (skin sensitizer alert)
O=C(O)c1ccc2ccccc2c1O.OCc1cc(C(O)CNCCCCCCOCCCCc2ccccc2)ccc1O (stereo not drawn)	not active ARE inducer (skin sensitizer alert)
CCCC[n+]1ccccc1.O=S(=O)([O-])C(F)(F)F	not active ARE inducer (skin sensitizer alert)
CN(C)CCOC(C)(c1ccccc1)c1ccccn1.O=C(O)CCC(=O)O (stereo not drawn)	not active ARE inducer (skin sensitizer alert)
CCCCn1cc[n+](C)c1.O=S(=O)([O-])C(F)(F)F	not active ARE inducer (skin sensitizer alert)
CC(C)C[P+](C)(CC(C)C)CC(C)C.Cc1ccc(S(=O)(=O)[O-])cc1	not active ARE inducer (skin sensitizer alert)
CCCCn1cc[n+](C)c1C.O=S(=O)([O-])C(F)(F)F	not active ARE inducer (skin sensitizer alert)
Cc1ccccc1C(OCCN(C)C)c1ccccc1.O=C(O)CC(O)(CC(=O)O)C(=O)O (stereo not drawn)	not active ARE inducer (skin sensitizer alert)
CN1CCC[C@@H]1CCO[C@](C)(c1ccccc1)c1ccc(Cl)cc1.O=C(O)/C=C/C(=O)O	not active ARE inducer (skin sensitizer alert)
CNC[C@H](O)c1ccc(O)c(O)c1.O=C(O)[C@H](O)[C@@H](O)C(=O)O	not active ARE inducer (skin sensitizer alert)
CCN(CC)C(=O)N1CCN(C)CC1.O=C(O)CC(O)(CC(=O)O)C(=O)O	not active ARE inducer (skin sensitizer alert)
COc1cc(N)c(Cl)cc1C(=O)NC1CCN(Cc2ccccc2)CC1.O=C(O)/C=C\C(=O)O	not active ARE inducer (skin sensitizer alert)
